Data reported in ChEMBL document CHEMBL1961873, “Compounds: GSK PKIS; Assays: Nanosyn kinase panel” (2012).
Several values for one entry are separate records, joined by “and”; a condition that tells them apart may be missing. Equal values may be shown once.

Legend:
[1] = target: Fibroblast growth factor receptor 4 (Homo sapiens) (UniProt P22455); conditions: at 1 µM;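 note: reported figure is the averaged percent inhibition of FGFR4, from the GSK PKIS kinase screening panel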
[2] = target: Tyrosine-protein kinase Fgr (Homo sapiens) (UniProt P09769); conditions: at 0.1 µM
[3] = target: Tyrosine-protein kinase Fgr (Homo sapiens) (UniProt P09769); conditions: at 1 µM
[4] = target: Vascular endothelial growth factor receptor 1 (Homo sapiens) (UniProt P17948); conditions: at 0.1 µM
[5] = target: Vascular endothelial growth factor receptor 1 (Homo sapiens) (UniProt P17948); conditions: at 1 µM
[6] = target: Receptor-type tyrosine-protein kinase FLT3 (Homo sapiens) (UniProt P36888); conditions: at 0.1 µM
[7] = target: Receptor-type tyrosine-protein kinase FLT3 (Homo sapiens) (UniProt P36888); conditions: at 1 µM
[8] = system: T1, Receptor-type tyrosine-protein kinase FLT3 (Homo sapiens), P36888 [D835Y]; conditions: at 0.1 µM
T1 sequence (whole entry): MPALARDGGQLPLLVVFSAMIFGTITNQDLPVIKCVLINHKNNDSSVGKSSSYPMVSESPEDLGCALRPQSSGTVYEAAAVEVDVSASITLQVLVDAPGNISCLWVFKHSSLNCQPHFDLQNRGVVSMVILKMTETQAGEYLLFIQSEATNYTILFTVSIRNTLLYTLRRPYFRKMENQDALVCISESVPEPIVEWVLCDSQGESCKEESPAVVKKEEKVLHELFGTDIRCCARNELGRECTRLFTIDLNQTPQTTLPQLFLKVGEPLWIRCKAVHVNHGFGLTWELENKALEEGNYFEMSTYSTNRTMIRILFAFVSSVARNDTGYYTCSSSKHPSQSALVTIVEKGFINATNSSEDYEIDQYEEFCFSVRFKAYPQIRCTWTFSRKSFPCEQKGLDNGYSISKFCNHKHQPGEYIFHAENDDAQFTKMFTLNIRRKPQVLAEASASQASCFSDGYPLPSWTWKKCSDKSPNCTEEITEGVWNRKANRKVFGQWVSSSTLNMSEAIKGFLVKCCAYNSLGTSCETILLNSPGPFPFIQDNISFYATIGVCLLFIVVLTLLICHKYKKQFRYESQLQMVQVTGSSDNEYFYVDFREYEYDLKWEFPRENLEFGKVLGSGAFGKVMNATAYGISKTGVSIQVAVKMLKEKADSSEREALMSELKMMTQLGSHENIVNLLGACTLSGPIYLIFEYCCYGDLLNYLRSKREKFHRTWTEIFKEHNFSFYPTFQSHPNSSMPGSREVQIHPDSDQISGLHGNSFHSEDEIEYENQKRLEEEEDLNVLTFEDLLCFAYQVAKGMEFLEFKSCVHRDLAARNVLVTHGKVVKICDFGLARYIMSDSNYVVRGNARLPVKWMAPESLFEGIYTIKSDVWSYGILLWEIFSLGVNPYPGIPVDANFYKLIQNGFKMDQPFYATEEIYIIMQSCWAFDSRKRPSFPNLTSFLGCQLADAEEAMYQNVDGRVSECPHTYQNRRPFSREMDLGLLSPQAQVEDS

[9] = target: Non-receptor tyrosine-protein kinase TYK2 (Homo sapiens) (UniProt P29597); conditions: at 1 µM;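 note: values are mean percent inhibition of TYK2 kinase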
[10] = target: T2, Tyrosine-protein kinase receptor TYRO3 (Homo sapiens) (UniProt Q06418); conditions: at 0.1 µM;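 note: reported percentages are averaged inhibition values of TYRO3 kinase activity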
T2 sequence (whole entry): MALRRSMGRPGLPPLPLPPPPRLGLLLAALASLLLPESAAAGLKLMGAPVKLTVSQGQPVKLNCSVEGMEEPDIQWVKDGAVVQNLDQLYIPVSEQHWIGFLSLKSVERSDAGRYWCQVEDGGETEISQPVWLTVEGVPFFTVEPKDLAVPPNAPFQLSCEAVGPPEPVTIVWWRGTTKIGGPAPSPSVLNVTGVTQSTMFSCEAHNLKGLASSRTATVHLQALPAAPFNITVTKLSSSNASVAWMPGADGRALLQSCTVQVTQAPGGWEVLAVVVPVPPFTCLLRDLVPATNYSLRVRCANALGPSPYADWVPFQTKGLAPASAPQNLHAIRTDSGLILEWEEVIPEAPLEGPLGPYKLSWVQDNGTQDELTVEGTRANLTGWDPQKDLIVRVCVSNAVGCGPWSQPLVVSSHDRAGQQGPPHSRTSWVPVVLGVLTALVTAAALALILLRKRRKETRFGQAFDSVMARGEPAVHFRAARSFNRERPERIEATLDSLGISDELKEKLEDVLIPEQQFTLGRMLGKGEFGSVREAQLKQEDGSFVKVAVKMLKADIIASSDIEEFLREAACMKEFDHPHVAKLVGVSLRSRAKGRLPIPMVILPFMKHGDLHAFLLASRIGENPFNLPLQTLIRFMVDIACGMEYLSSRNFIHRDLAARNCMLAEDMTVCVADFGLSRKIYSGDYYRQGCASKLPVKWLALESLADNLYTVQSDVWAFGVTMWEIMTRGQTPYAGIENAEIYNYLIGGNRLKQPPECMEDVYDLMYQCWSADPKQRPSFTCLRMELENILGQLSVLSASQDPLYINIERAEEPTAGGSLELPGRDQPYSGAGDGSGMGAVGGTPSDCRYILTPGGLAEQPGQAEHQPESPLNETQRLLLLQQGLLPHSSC

Sequence of Non-receptor tyrosine-protein kinase TYK2 (Homo sapiens) (P29597 whole entry): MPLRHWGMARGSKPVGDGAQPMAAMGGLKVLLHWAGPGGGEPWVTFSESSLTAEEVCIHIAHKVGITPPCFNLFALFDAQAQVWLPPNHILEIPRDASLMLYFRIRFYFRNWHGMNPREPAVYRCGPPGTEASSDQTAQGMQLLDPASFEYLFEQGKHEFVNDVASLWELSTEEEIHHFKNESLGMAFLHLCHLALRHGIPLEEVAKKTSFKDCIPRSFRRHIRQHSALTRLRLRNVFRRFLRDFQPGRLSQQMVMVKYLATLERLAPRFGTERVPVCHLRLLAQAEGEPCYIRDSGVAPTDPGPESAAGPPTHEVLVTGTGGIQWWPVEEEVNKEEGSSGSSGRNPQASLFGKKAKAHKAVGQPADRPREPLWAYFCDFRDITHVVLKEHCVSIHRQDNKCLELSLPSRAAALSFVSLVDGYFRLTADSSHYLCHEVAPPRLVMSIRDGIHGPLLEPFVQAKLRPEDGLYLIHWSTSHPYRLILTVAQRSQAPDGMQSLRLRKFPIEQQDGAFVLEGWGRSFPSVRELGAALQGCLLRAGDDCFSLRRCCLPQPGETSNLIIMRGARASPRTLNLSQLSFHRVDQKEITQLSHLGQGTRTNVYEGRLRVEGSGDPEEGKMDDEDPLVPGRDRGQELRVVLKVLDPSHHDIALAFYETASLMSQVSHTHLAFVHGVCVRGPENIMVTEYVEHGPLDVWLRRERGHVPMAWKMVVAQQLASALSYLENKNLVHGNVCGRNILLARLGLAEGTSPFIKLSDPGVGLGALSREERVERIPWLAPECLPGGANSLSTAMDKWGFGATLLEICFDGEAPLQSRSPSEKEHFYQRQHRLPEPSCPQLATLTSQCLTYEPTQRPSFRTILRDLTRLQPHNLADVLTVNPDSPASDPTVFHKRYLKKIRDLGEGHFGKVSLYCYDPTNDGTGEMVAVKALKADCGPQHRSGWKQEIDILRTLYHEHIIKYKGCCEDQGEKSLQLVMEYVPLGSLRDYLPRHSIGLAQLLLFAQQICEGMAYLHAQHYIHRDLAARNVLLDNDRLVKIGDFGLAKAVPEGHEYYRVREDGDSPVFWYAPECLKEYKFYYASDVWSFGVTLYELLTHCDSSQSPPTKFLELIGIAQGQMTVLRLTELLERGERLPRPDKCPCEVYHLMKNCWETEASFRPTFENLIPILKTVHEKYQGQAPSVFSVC
Sequence of Fibroblast growth factor receptor 4 (Homo sapiens) (P22455 22-802 limits assumed): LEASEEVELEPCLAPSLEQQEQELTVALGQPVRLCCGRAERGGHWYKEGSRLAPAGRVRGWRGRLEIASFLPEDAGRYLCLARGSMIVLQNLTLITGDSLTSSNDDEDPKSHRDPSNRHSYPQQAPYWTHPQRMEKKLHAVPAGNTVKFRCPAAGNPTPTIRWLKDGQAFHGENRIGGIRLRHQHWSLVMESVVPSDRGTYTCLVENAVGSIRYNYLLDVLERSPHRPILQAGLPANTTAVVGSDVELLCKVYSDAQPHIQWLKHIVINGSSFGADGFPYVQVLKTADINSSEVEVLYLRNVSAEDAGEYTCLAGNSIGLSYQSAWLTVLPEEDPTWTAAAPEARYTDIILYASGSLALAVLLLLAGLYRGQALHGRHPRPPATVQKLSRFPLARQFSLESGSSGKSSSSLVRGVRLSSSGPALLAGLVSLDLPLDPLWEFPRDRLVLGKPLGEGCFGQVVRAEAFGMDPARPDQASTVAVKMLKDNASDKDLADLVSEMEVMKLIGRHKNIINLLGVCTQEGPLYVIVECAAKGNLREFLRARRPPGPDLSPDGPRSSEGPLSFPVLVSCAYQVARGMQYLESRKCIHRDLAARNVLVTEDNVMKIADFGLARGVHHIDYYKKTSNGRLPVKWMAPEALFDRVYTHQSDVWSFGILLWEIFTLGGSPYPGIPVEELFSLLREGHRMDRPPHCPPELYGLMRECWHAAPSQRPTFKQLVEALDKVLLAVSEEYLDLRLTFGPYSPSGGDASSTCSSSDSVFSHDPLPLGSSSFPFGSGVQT
Sequence of Vascular endothelial growth factor receptor 1 (Homo sapiens) (P17948 whole entry): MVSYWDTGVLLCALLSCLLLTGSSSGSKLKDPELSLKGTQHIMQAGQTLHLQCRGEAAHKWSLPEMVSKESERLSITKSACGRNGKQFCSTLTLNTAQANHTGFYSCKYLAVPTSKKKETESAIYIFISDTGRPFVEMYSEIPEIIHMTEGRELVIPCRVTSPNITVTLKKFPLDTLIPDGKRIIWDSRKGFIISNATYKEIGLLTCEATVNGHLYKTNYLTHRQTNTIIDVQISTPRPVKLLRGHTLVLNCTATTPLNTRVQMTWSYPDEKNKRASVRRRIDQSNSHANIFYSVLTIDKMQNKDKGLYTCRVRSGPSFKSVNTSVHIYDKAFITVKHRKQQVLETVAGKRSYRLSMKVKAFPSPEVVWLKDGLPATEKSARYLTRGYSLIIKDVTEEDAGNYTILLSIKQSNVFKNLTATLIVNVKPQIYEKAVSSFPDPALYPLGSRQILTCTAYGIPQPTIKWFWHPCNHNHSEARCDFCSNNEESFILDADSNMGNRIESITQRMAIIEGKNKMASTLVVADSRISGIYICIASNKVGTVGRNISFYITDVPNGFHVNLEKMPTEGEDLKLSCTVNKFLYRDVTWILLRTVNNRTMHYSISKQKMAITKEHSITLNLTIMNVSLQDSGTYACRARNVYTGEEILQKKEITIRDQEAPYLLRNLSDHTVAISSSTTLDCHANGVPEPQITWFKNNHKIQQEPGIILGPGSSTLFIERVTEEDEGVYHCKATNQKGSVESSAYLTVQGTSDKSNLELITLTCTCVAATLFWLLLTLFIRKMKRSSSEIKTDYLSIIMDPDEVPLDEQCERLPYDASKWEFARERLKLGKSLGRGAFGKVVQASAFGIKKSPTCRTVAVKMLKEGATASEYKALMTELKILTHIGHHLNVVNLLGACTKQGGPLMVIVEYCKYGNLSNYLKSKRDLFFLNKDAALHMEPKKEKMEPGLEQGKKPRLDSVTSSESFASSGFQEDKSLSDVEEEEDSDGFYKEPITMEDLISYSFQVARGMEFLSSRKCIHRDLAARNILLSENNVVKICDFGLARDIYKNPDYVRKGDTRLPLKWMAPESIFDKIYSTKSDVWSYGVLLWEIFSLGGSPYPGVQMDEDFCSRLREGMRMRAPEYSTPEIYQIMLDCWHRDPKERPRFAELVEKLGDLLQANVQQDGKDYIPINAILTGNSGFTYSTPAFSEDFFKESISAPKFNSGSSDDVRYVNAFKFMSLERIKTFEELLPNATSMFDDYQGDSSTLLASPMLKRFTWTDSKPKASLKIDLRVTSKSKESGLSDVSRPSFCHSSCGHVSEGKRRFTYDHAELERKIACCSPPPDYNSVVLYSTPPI
Sequence of Tyrosine-protein kinase Fgr (Homo sapiens) (P09769 2-529 limits assumed): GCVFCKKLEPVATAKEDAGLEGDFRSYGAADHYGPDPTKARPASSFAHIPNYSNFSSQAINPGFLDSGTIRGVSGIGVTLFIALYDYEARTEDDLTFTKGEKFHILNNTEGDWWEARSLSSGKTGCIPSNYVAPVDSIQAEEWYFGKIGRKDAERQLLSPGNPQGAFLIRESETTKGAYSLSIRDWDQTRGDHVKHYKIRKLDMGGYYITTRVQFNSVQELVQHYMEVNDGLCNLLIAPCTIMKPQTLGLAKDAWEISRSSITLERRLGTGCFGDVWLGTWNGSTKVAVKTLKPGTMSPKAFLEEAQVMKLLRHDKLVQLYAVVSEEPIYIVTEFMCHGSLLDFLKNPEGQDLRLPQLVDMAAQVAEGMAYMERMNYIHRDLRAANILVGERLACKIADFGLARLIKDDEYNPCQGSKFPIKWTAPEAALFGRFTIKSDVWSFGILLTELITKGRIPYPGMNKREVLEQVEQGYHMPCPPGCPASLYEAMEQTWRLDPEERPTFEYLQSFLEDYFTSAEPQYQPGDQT

| Structure (SMILES) | inhibition [1] | inhibition [2] | inhibition [3] | inhibition [4] | inhibition [5] | inhibition [6] | inhibition [7] | inhibition [8] | inhibition [9] | inhibition [10] |
| --- | --- | --- | --- | --- | --- | --- | --- | --- | --- | --- |
| CN1CCC(C(=O)Nc2n[nH]c3nc(-c4ccc(O)cc4)c(Br)cc23)CC1 | -2.79% and 2.44% | 4.74% and 1.32% | 4.79% and 3.79% | -0.55% and 2.25% | 1.75% and 2.84% | 1.75% and 4.1% | 5.59% and 2.93% | -2.26% and 1.33% | -0.92% and -0.98% | 2.21% and 0.67% |
| CS(=O)(=O)Nc1ccc(-c2ccc3c(NC(=O)C4CC4)n[nH]c3c2)cc1 | 0.84% | 1.59% | 7.28% | 1.26% | 3.04% | -0.08% | 5.66% | 1.14% | -2.13% | 2.75% |
| O=C1Nc2ccccc2/C1=C1\CCc2cc(O)ccc21 | 3.99% | 2.44% | 15.4% | 12.7% | 25.7% | 40.7% | 85.5% | 27.1% | 6.88% | 4.69% |
| CCS(=O)(=O)c1ccc(OC)c(Nc2ncc(-c3cccc(C(C)=O)c3)o2)c1 | 3.95% | 13.2% | 44.4% | 3.88% | 17.2% | 19.1% | 69.8% | 55.7% | -1.19% | 5.67% |
| N#Cc1ccc2c(-c3ccnc(NC4CC4)n3)c(-c3ccc(F)cc3)nn2c1 | -0.59% | 1.68% | 1.53% | 1.23% | 3.07% | 0.32% | -2.7% | -5.78% | -2.44% | -1.24% |
| CCOc1ccc2c(-c3ccnc(Nc4cc(OC)cc(C(F)(F)F)c4)n3)cnn2n1 | 3.56% | 1.32% | 9.11% | 1.04% | 5.65% | 2.11% | 15.1% | 2.53% | 1.53% | 1.46% |
| CNC(=O)c1ncccc1Nc1nc(Nc2cc3c(cc2OC)CCCN3C(=O)CN(C)C)nc2[nH]ccc12 | 0.76% | 1.73% | 7.26% | 0.02% | -0.67% | 3.6% | 4.13% | 1.41% | -1.39% | 4.43% |
| Cn1c(-c2nonc2N)nc2cnccc21 | 1.93% | 2.79% | 3.33% | 1.36% | 1.68% | 4.49% | 1.55% | 1.71% | -2.34% | 1.78% |
| CN1CCN(Cc2ccc(-c3cc4ncnc(Nc5ccc(OCc6cccc(F)c6)c(Cl)c5)c4s3)o2)CC1 | 0.2% and 1% | 5.67% and 10.9% | 30.3% and 30.1% | 0.35% and 1.57% | 3.76% and 1.58% | 3.12% and 0.52% | 1.99% and 2.76% | -3.92% and 0.13% | -7.87% and -0.75% | 2.09% and 4.83% |
| Fc1ccc(Nc2nccc(-c3c(-c4ccc(C(F)(F)F)cc4)nn4ncccc34)n2)cc1F | 3.24% | -0.18% | 4.23% | 1.95% | 4.12% | 1.11% | 4.52% | 0.57% | -3.25% | 3.71% |
| O=C(O[C@H]1CN[C@H](C#Cc2cc3ncnc(Nc4ccc5c(ccn5Cc5cc(F)ccc5F)c4)c3s2)C1)N1CCOCC1 | 1.82% | 2.14% | 2.6% | 0.98% | -0.89% | 1.02% | 2.83% | -5.8% | -1.34% | 2.07% |
| COc1cc2c(cc1Nc1nc(Nc3cccc(F)c3C(N)=O)c3cc[nH]c3n1)N(C(=O)CN1CCN(C(C)C)CC1)CC2 | 1.15% | 0.5% | 0.3% | -1.2% | 1.09% | 1.14% | 0.93% | -4.8% | -1.21% | -0.96% |
| COc1cc(Nc2ncc(-c3ccccc3)o2)cc(OC)c1 | -0.29% | 5.71% | 30.2% | 4.69% | 18.8% | 71.8% | 90.5% | 5.63% | -1.72% | 2.81% |
| CN(C)CCNC(=O)Nc1ccc(N(C)c2ccnc(Nc3ccc(CS(C)(=O)=O)cc3)n2)cc1 | 2.84% | 1.07% | 9.57% | 4.18% | 8.87% | 16% | 58.6% | -5.17% | -3.31% | 2.66% |
| Cc1cc(O)cc(C)c1/C=C/c1cncc(C(=O)OC(C)(C)C)c1 | 2.64% | 8.01% | 34% | 2.02% | 2.37% | 2.32% | 1.9% | -1.99% | -2.24% | 3.2% |
